Measurements as given in PubChem BioAssay (NCATS).
Values joined by “and” are separate entries in the source; they are usually repeats but may differ in a detail not shown here. Equal values may be shown once. Records with an inconclusive call do not appear. Entries that show only a call come without a potency. A number with no mark means an inactive call. Active and inactive are the calls of the source. The call rests on the fitted dose curve; in most records, active means well fitted curve in the direction sought with a large enough effect; inconclusive means small, poorly fitted or top-dose-only effect, or another doubt; inactive means no such curve, though single readings can be large; an effect the other way counts as inactive or inconclusive.

Columns and labels:
[1] = target: Cellular tumor antigen p53 (Homo sapiens) (UniProt P04637); assay: Primary qHTS for small molecule compounds that upregulate eGFP-tagged delta133p53alpha (in N-terminal) cells. (AID 2060322); conditions: NCI-H358 eGFP-delta133p53alpha fluorescence, 24 h; activation: hits give high values; further: nearly all actives have a fitted effect of over 75% in size; further: potency means the concentration at half of the fitted maximal effect;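 on activation: cells pre-induced with doxycycline then dosed without doxycycline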
In short: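 NCI-H358 cells pre-induced 24 h with 10 ng/ml doxycycline for eGFP-delta133p53alpha, plated dox-free and exposed 24 h at 37C to titrated compounds. Fixed, Hoechst-stained; gated GFP peak intensity by laser scanning cytometry, normalized to DMSO (0%) and 57.5 uM 5-azacytidine (100%).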

[2] = target: Aldehyde dehydrogenase, mitochondrial (Homo sapiens) (UniProt P05091); assay: qHTS for Inhibitors of the Aldehyde Dehydrogenase Family (ALDH2) Primary screen (AID 2061308); conditions: ALDH2 enzyme inhibition qHTS, 1536-well; series mostly up to 56 µM; further: nearly all actives have a fitted effect of over 55% in size
[3] = target: Retinaldehyde dehydrogenase 3 (Homo sapiens) (UniProt P47895); assay: qHTS for Inhibitors of the Aldehyde Dehydrogenase Family (ALDH1A3) Validation screen (AID 2061312); conditions: ALDH1A3 enzyme inhibition qHTS validation, fluorescence; series mostly up to 42.4 µM; further: nearly all actives have a fitted effect of over 45% in size
[4] = target: Retinaldehyde dehydrogenase 3 (Homo sapiens) (UniProt P47895); assay: qHTS for Inhibitors of the Aldehyde Dehydrogenase Family (ALDH1A3) Primary screen (AID 2061315); conditions: ALDH inhibition qHTS; series mostly up to 56 µM
[5] = BET inhibitor-based combinations targeting novel dependencies in MECOM-rearranged (r) AML: OCI-AML3 cell line (AID 2202232); conditions: CellTiter-Glo luminescence, 48 h; Potency: OCI-AML3 viability; series mostly up to 46 µM; further: potency means the concentration at half of the fitted maximal effect; nearly all actives have a fitted effect of over 35% in size
In short: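 Viability of cells (500 per well) is scored by luminescent CellTiter-Glo at 48 hr post-dosing. Eleven-point titrations are normalized to DMSO and empty controls and reduced to AUC values.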

[6] = BET inhibitor-based combinations targeting novel dependencies in MECOM-rearranged (r) AML: UCSD-AML1 cell line (AID 2202235); conditions: UCSD-AML1 AML cells viability, CellTiter-Glo, 48 h; series mostly up to 46 µM; further: potency means the concentration at half of the fitted maximal effect; nearly all actives have a fitted effect of over 40% in size
In short: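 Using pin-tool transfer, drugs were added in 11 doses to cells (500/well), incubated 48 hr, and assessed with CellTiter-Glo. Z-AUC is a mean-centring transformation applied separately to each screened line.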

Cellular tumor antigen p53 (Homo sapiens), sequence (P04637 whole entry, looked up): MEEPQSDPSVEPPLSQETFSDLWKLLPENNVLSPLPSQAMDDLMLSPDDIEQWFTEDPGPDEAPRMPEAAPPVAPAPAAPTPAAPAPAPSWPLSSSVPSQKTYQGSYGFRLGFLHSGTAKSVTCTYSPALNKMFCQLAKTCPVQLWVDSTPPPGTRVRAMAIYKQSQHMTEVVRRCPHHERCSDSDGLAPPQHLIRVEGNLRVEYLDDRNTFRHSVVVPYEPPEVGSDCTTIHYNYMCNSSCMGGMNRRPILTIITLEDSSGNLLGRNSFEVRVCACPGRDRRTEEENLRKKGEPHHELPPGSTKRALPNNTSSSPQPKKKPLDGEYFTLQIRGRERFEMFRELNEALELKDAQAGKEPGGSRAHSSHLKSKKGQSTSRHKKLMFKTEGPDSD

For Cc1sc2c(c1C)C(c1ccc(Cl)cc1)=NC(CC(=O)Nc1ccc(O)cc1)c1nnc(C)n1-2 (configuration not stated), the activation [1] was -21.2%, the Potency [2] was “inactive” and the Potency [3] was “inactive”. For the same compound, the Potency [4] was “inactive”, the Potency [5] was 263 nM (active) and the Potency [6] was 742 nM (active).
For C[C@]12CC[C@H](O)C[C@H]1CC[C@@H]1[C@@H]2[C@H](O)C(=O)[C@]2(C)[C@@H](c3ccc(=O)oc3)CC[C@]12O, the Potency [1] was 0.19 µM (active), the Potency [2] was “inactive” and the Potency [4] was “inactive”.
With CC[C@@]1(O)C(=O)OCc2c1cc1n(c2=O)Cc2cc3c(OC)cccc3nc2-1 the Potency [1] was 6.59 µM (active), the Potency [2] was “inactive” and the Potency [4] was “inactive”.
For C[C@H]1CCC[C@H](O)CCC/C=C/c2cc(O)cc(O)c2C(=O)O1, the activation [1] was -13%, the Potency [2] was “inactive” and the Potency [4] was “inactive”.
For CC(C)(O)/C=C/C(=O)[C@](C)(O)[C@H]1[C@H](O)C[C@@]2(C)[C@@H]3CC=C4[C@@H](C[C@H](O)C(=O)C4(C)C)[C@]3(C)C(=O)C[C@]12C, the Potency [1] was 4.65 µM (active), the Potency [2] was “inactive” and the Potency [4] was “inactive”.
In the case of COC1CCCC(C)OC(=O)Cc2cc(O)cc(O)c2C(=O)C1 (configuration not stated), the Potency [1] is reported as 16.6 µM (active), the Potency [2] is reported as “inactive” and the Potency [4] is reported as “inactive”.
With CC(N[C@H]1C[C@H]1c1ccccc1)c1ccc2c(c1)OCCO2 (some centres not stated) the activation [1] was -13.9% and -18.6%, the Potency [2] was “inactive” and the Potency [4] was “inactive”.
For C/C=C(\C)C(=O)OC1C2C3(C)CCC(OC4CC(OC)C(OC5OC(C)C(O)C(OC)C5O)C(C)O4)CC3CCC23OC32CCC(C(C)=O)C2(C)C1OC(=O)/C(C)=C/C (configuration not stated), the activation [1] was 12.5%, the Potency [2] was “inactive” and the Potency [4] was “inactive”.
For CC(=O)OC1CC(O)C(C)(C)C2CC(OC(C)=O)C3(C)C(CCC4(C)C(c5ccoc5)C(=O)C5OC543)C12C (configuration not stated), the activation [1] was -13%, the Potency [2] was “inactive” and the Potency [4] was “inactive”.
In the case of COC1=CC(=O)O[C@@H](CCc2ccccc2)C1, the activation [1] is reported as -13.4%, the Potency [2] is reported as “inactive” and the Potency [4] is reported as “inactive”.
In the case of COc1ccc(CN(C(=O)[C@@H](N)Cc2c(C)cc(C(N)=O)cc2C)[C@@H](C)c2ncc(-c3ccccc3)[nH]2)cc1C(=O)O, the activation [1] is reported as 12.3%, the Potency [2] is reported as “inactive” and the Potency [4] is reported as “inactive”.
For COC(=O)C12C(=O)C(C)(O)C(=O)C1(C)C(C)=CC1C34CCC(OC3=O)C(C)(CO)C4CCC12C (configuration not stated), the activation [1] was -16.8%, the Potency [2] was “inactive” and the Potency [4] was “inactive”.
In the case of CC1=C2C(=O)C3[C@@H](CC=C4C[C@@H](O)CC[C@@]43C)[C@@H]2CC[C@]12O[C@@H]1C[C@H](C)CN[C@H]1[C@H]2C (some centres not stated), the activation [1] is reported as 4.58%, the Potency [2] is reported as “inactive” and the Potency [4] is reported as “inactive”.
Compound Oc1ccc2c3c1O[C@H]1[C@H](N(CCCl)CCCl)CC[C@@]4(O)[C@@H](C2)N(CC2CC2)CC[C@]314 has an activation [1] of -14.3%, an activity change, negative = inhibition [2] of -5.73% [at 11.2 µM] and an activity change, negative = inhibition [4] of -18.8% [at 11.2 µM].
With O=C(N[C@H]1CN2CCC1CC2)c1cc2cccc(Cl)c2s1 the activation [1] was 38.7%, the Potency [2] was “inactive” and the Potency [4] was “inactive”.
For C[C@]12CC[C@H](O[C@@H]3O[C@H](CO)[C@@H](O)[C@H](O)[C@H]3O[C@@H]3O[C@H](CO)[C@@H](O)[C@H](O)[C@H]3O)CC1=CC[C@@H]1[C@@H]2CC[C@]2(C)[C@@H](C3=CC(=O)OC3)CC[C@]12O, the activation [1] was 8.93%, the Potency [2] was “inactive” and the Potency [4] was “inactive”.
With C[C@]12CC[C@H](O[C@@H]3O[C@H](CO)[C@@H](O)[C@H](O)[C@H]3O)CC1CC[C@@H]1C2CC[C@]2(C)[C@@H](C3=CC(=O)OC3)CC[C@]12O (some centres not stated) the Potency [1] was 11.7 µM (active), the Potency [2] was “inactive” and the Potency [4] was “inactive”.
For CC(=O)O[C@@H]1[C@H]2CC[C@H]3[C@@](C)(O)[C@@H]4C[C@H](O)C(C)(C)[C@@]4(O)[C@H](O)C[C@@]13C[C@@]2(C)O, the activation [1] was 6.87%, the Potency [2] was “inactive” and the Potency [4] was “inactive”.
For CC[C@@H](C)[C@H]1C(=O)O[C@H](C(C)C)C(=O)N(C)[C@@H]([C@@H](C)CC)C(=O)O[C@H](C(C)C)C(=O)N(C)[C@@H]([C@H](C)CC)C(=O)O[C@H](C(C)C)C(=O)N1C, the activation [1] was 9.82%, the Potency [2] was “inactive” and the Potency [4] was “inactive”.
For CC(=O)O[C@H]1C[C@@H](OC(C)=O)C(C)(C)C2C[C@@H](O)[C@]3(C)C(CC[C@@]4(C)[C@H](C5=CC(=O)OC5O)C[C@H]5O[C@]543)[C@]21C (some centres not stated), the activation [1] was -6.87%, the Potency [2] was “inactive” and the Potency [4] was “inactive”.
In the case of CCC(C)(C#N)O[C@@H]1O[C@H](CO)[C@@H](O)[C@H](O)[C@H]1O (some centres not stated), the activation [1] is reported as 16.8%, the Potency [2] is reported as “inactive” and the Potency [4] is reported as “inactive”.
For C/C=C(\C)C(=O)OC1CC2C(C)(C)OC(=O)CC(OC(C)=O)C2(C)C2CC(OC(=O)C(C)C)C3(C)C(c4ccoc4)CC4OC43C12C (configuration not stated), the activation [1] was -19.8%, the Potency [2] was “inactive” and the Potency [4] was “inactive”.
With CCC1CN2CCc3cc(OC)c(OC)cc3C2CC1CC1=NCCc2cc(O)c(OC)cc21 (configuration not stated) the activation [1] was 23.2%, the Potency [2] was “inactive” and the Potency [4] was “inactive”.
In the case of CN1CCCC1CCOC(c1cc2nccc(C(=O)O)c2[nH]1)c1ccccc1Cl (configuration not stated), the activation [1] is reported as 4.33%, the Potency [2] is reported as “inactive” and the Potency [4] is reported as “inactive”.
In the case of CC[C@H]1C[C@@H]2CC[C@@H](O2)[C@@H](C)C(=O)O[C@H](CC)C[C@H]2CC[C@H](O2)[C@H](C)C(=O)O[C@@H](C)C[C@@H]2CC[C@@H](O2)[C@@H](C)C(=O)O[C@H](CC)C[C@H]2CC[C@H](O2)[C@H](C)C(=O)O1, the activation [1] is reported as -0.893%, the Potency [2] is reported as “inactive” and the Potency [4] is reported as “inactive”.
In the case of CO[C@H]1C[C@H](O[C@H]2CC[C@@]3(C)C(=CCC4C3CC[C@]3(C)[C@@H](C5=CC(=O)OC5)CC[C@]43O)C2)O[C@@H](C)[C@@H]1O[C@@H]1O[C@H](CO[C@@H]2O[C@H](CO)[C@@H](O)[C@H](O)[C@H]2O)[C@@H](O)[C@H](O)[C@H]1O (some centres not stated), the activation [1] is reported as 0%, the Potency [2] is reported as “inactive” and the Potency [4] is reported as “inactive”.
With CC1C/C=C/C(O)C(O)CC/C=C/c2cc(O)cc(O)c2C(=O)O1 (configuration not stated) the activation [1] was -10.7%, the Potency [2] was “inactive” and the Potency [4] was “inactive”.
In the case of C/C=C(\C)C(=O)OC1CC2C(CC=C3CC(OC4CC(OC)C(OC5CC(OC)C(OC6OC(C)C(OC7OC(CO)C(O)C(O)C7O)C(OC)C6O)C(C)O5)C(C)O4)CCC32C)C2(O)CCC(C(C)=O)C12C (configuration not stated), the activation [1] is reported as -6.25%, the Potency [2] is reported as “inactive” and the Potency [4] is reported as “inactive”.
